Hit rate of the full screen: of about 310,000 compounds, about 14,000 (4.5%) showed an effect of 50% or more. The effect is printed as a negative number. This is one part of a sample in which strong results are shown more often than they occur.
target: human ether-à-go-go-related gene (hERG) potassium channel (human, UniProt Q12809); assay: primary screen, population patch clamp on CHO cells stably expressing hERG; higher = less effect of the substance
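Also: peak tail current of the secondary pulse compared with the same well before compound.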

Chain of human ether-à-go-go-related gene (hERG) potassium channel (Q12809 whole entry, looked up): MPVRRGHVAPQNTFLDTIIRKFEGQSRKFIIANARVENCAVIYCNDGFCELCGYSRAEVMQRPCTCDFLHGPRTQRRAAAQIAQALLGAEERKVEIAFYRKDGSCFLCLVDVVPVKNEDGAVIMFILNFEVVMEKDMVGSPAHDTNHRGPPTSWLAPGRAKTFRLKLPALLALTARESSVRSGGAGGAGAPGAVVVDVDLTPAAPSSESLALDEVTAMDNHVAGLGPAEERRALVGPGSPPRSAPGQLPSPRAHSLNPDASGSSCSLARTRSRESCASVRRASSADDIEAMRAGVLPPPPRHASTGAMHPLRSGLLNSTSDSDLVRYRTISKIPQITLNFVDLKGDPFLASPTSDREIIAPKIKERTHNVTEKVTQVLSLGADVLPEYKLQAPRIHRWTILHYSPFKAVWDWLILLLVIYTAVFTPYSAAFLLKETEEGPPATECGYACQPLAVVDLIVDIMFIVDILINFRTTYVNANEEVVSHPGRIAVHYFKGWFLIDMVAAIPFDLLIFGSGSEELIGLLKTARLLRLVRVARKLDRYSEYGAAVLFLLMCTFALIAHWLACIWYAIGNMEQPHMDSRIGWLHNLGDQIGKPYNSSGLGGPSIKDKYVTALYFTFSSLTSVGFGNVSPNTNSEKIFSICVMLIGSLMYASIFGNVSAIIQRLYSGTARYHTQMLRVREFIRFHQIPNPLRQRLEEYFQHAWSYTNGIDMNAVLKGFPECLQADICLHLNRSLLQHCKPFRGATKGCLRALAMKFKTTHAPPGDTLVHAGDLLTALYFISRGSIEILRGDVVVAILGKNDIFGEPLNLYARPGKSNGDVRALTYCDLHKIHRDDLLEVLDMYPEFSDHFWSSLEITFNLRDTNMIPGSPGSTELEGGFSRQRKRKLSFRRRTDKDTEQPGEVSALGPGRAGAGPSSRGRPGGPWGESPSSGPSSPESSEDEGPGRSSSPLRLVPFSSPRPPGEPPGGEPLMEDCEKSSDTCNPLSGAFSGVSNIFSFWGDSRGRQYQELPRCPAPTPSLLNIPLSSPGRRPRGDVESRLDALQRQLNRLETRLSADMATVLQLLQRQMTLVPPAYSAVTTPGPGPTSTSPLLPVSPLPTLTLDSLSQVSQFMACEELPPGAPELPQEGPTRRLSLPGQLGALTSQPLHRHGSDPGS

Compound | hERG current change (%, negative = inhibition) at 10uM [%]
CNC(=S)NNC(=O)Cc1ccc(O)cc1 | -3.23
CC(C)(C)c1cnnn1-c1ccc([N+](=O)[O-])cc1 | -8.46
Cc1cc(OC(C)C(=O)Nc2cccnc2)ccc1Cl (stereo not shown) | 2.05
COc1ccc(S(=O)(=O)N2CC(O)CC2C(=O)Nc2cccnc2)cc1 (stereo not shown) | 11.1
COC(C[C@H]1O[C@@H]1C(=O)COCc1ccccc1)OC | 4.27
COc1cccc(/C=C/C(=O)c2ccc3c(c2)OCO3)c1OC | 1.82
Cn1nc(C(=O)N2CCN(C(c3ccccc3)c3ccccc3)CC2)c2ccccc2c1=O | -35.2
O=C(Nc1ccc2c(c1)OCO2)c1ccc(CO)cc1 | 4.24
O=C1c2ccc(Oc3ccc([N+](=O)[O-])cc3)cc2C(=O)N1CCO | -52.8
Cc1cccc(C(=O)NN2C(=O)C3C(c4ccccc4)C=CC(c4ccccc4)C3C2=O)c1 (stereo not shown) | 3.83
COc1ccccc1CCNC(=O)C1CCN(C(=O)/C=C/c2ccccc2)CC1 | -13.8
Cc1ccc(OCC(=O)N(Cc2ccc(C)o2)C2CCS(=O)(=O)C2)cc1 (stereo not shown) | -52.3
COc1ccc(CCNc2cc(C)nc3c(-c4ccc(Cl)cc4)c(C)nn23)cc1OC | 15.5
Cc1nc2ccccc2c2oc(C(=O)NCCN3CCN(C)CC3)cc12 | 12.4
COc1ccc(NC(=S)N2c3ccccc3CC2C)cc1OC (stereo not shown) | -5.96
COc1ccc(CNC(=O)[C@]2(C)CCC[C@@]3(C)C4CC[C@@]5(C)C[C@]4(CCC32)CC5=O)cc1 (stereo partly shown) | 10.2
CCc1ccc(NC(=O)c2cc(-c3ccc(OC)cc3)on2)cc1 | -0.467
COc1ccc(C(=O)N2CCN(Cc3cc(OC)ccc3OC)CC2)cc1.O=C(O)C(=O)O | -36
O=C(CN1C(=O)/C(=C2\SC(=S)N(CCS(=O)(=O)O)C2=O)c2ccccc21)Nc1cccc(Br)c1 | -73.1
CCn1c(NCc2ccco2)nc2ccccc21 | 2.38
COc1ccc(CCNC(=O)CCCCC(=O)NCCc2ccc(OC)c(OC)c2)cc1OC | 4.7
CN(CCc1ccccn1)Cc1ccc(Cl)cc1 | -53.7

Compound | hERG current change (%, negative = inhibition) at 10uM [%]
N#Cc1nc(COc2ccc(F)cc2)oc1N1CCCC1 | -46.7
CCCCN(C(=O)c1cc(OC)c(OC)c(OC)c1)C1=CC2CCC(C1)N2C.Cl (stereo not shown) | -20.2
COc1ccc(S(=O)(=O)N2CCN(C3CCN(Cc4ccccc4)CC3)CC2)cc1 | -59.4
COc1ccc(C(=O)c2c3ccccc3[n+]([O-])n2CCC[NH3+])cc1.O=C([O-])C(F)(F)F | -28.9
O=C(O)C1C2CCC(C2)C1C(=O)NCc1ccccn1 (stereo not shown) | 16.1
C=CCN1C(=O)N/C(=C/c2ccc(C)o2)C1=O | 9.15
COc1ccccc1NC(=O)N(CCN1CCOCC1)Cc1cc2cc(C)cc(C)c2[nH]c1=O | -33.2
O=C(Nc1cccc(F)c1)C1CCN(C(=O)c2ccccc2Cl)CC1 | -8.66
O=C(/C=C/c1ccc2ccccc2n1)N1CCN(S(=O)(=O)c2ccc(F)cc2)CC1 | -52.4
COc1ccc2[nH]cc(CCN3C(=O)CCC3=O)c2c1 | 10.7
CCOc1cc(/C=N/NC(=O)c2ccc(CN3CCOCC3)cc2)ccc1OC | -19.1
O=C(Nc1ccc(F)cc1)N1CCN(c2ccc3nnc(-c4ccc(F)cc4)n3n2)CC1 | -73.5
Cc1sc2nc(SCc3ccc(C(=O)O)cc3)n(Cc3ccco3)c(=O)c2c1C | -59.2
COc1cc(Cl)c(C)cc1NC(=O)CN1CCCCCC1 | -0.067
C=CCN(c1ccc(C(=O)NCCc2ccccc2)cc1)S(C)(=O)=O | -6.23
COc1cccc2c1OCC(CN1CCN(C3CCCCC3)C(CCO)C1)=C2 (stereo not shown) | -17
CCOc1ccc(N(CC(=O)NCC2CCCO2)C(=O)CCC(=O)Nc2nccs2)cc1 (stereo not shown) | 2.69
Cc1cn2nc(N)c3ccccc3c2n1 | -9.19
O=C(COc1ccc([N+](=O)[O-])cc1)NCc1ccncc1 | -67.6
N#C/C(=C/c1cccc(C(F)(F)F)c1)c1nc(CCN2C(=O)c3ccccc3C2=O)cs1 | -0.904
CC(OC(=O)c1cccc(-n2cnnn2)c1)C(=O)NCc1ccccc1 (stereo not shown) | 0.976
